The panel holds about 79,000 compounds, 15% with a hit somewhere; the sample as a whole holds those more often. The source made the active and inactive calls. Rule as the data show it: active = growth inhibition above about 70%; inactive = the rest.
Columns and labels:
[1] = NCI Yeast Anticancer Drug Screen. Data for the rad52 strain (AID 147);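 also: 0% = growth of vehicle-treated control cultures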; conditions: S. cerevisiae rad52 mutant growth inhibition, hits give high values
Method in brief: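 Screen used a yeast mutant impaired in DNA repair. After compound exposure, growth was measured. Values reflect inhibition compared with vehicle-treated cells.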

[2] = NCI Yeast Anticancer Drug Screen. Data for the wt1 strain (AID 149);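 also: 0% = growth of vehicle-treated wt1 cultures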; conditions: S. cerevisiae wt1 strain (SPY 50644) growth inhibition, hits give high values
Method in brief: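 The wt1 strain was treated with compounds, and growth was compared with vehicle-treated cultures to give inhibition.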

[3] = NCI Yeast Anticancer Drug Screen. Data for the rad50EPP+ strain (AID 151);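 also: 0% = growth of vehicle-treated control cultures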; conditions: S. cerevisiae rad50 mutant strain, hits give high values
Method in brief: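 Exposing the rad50EPP+ strain to each compound, growth was compared with vehicle-only cultures to give inhibition.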

[4] = NCI Yeast Anticancer Drug Screen. Data for the mgt1 strain (AID 153); conditions: S. cerevisiae mgt1 mutant growth inhibition, hits give high values
Method in brief: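 Genetically defined yeast (mgt1) treated with compound; inhibition of growth expressed against vehicle-treated controls.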

[5] = NCI Yeast Anticancer Drug Screen. Data for the rad50 strain (AID 155);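 also: 0% = growth of vehicle-only cultures of the same strain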; conditions: S. cerevisiae rad50 strain growth inhibition, hits give high values
Method in brief: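 Cells are treated with compound, grown, and their growth is then scored against vehicle-only cultures of the same repair-deficient yeast strain.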

[6] = NCI Yeast Anticancer Drug Screen. Data for the mec2-1 strain (AID 157); conditions: S. cerevisiae mec2-1 strain, hits give high values
Method in brief: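 Readout is yeast growth inhibition, normalised to vehicle-treated controls, in the mec2-1 strain exposed to compound.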

[7] = NCI Yeast Anticancer Drug Screen. Data for the sgs1 mgt1 strain (AID 161);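 also: 0% = growth of cultures given vehicle only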; conditions: S. cerevisiae sgs1 mgt1 strain, hits give high values
Method in brief: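 Yeast cells carrying a defined DNA-repair defect were exposed to test compounds. Growth inhibition was measured relative to vehicle-treated controls.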

[8] = NCI Yeast Anticancer Drug Screen. Data for the CLN2oe strain (AID 163);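 also: 0% = growth of vehicle-only control cultures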; conditions: S. cerevisiae CLN2oe strain, hits give high values
Method in brief: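 Values reflect how much compound exposure reduced yeast growth, referenced to vehicle-exposed cells. Assay organism is a strain with a defined genetic change affecting cell-cycle control.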

[9] = NCI Yeast Anticancer Drug Screen. Data for the cln2 rad14 strain (AID 165);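 also: 0% = growth equal to vehicle treated cultures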; conditions: S. cerevisiae cln2 rad14 strain, hits give high values
Method in brief: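 Relative to vehicle controls, growth inhibition of compound-treated cln2 rad14 yeast was recorded.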

[10] = NCI Yeast Anticancer Drug Screen. Data for the bub3 strain (AID 167); conditions: S. cerevisiae bub3 mutant strain, hits give high values
Method in brief: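 Part of a panel of yeast mutants defective in DNA damage repair or cell cycle regulation. Each strain is grown with compound, and inhibition is calculated relative to solvent-treated cultures.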

[11] = NCI Yeast Anticancer Drug Screen. Data for the wt2 strain (AID 169);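 also: 0% = growth of vehicle-treated yeast cultures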; conditions: S. cerevisiae wt2 strain growth inhibition, hits give high values
Method in brief: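 Values express reduction in yeast growth under compound treatment, referenced to vehicle-treated cells.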

[12] = NCI Yeast Anticancer Drug Screen. Data for the mlh1 strain (AID 171);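 also: 0% = growth of vehicle-treated control cultures of the same strain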; conditions: S. cerevisiae mlh1 strain growth inhibition, hits give high values
Method in brief: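 Steps: expose the defined-mutant yeast strain to compound; expose a parallel culture to vehicle; measure growth; express compound effect as inhibition relative to the vehicle culture.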

[13] = NCI Yeast Anticancer Drug Screen. Data for the sgs1 strain (AID 173);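 also: 0% = growth of vehicle-only control cultures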; conditions: S. cerevisiae sgs1 mutant, hits give high values
Method in brief: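 Treat defined-mutant yeast with compound; measure growth; calculate inhibition relative to vehicle-treated cells.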

[14] = NCI Yeast Anticancer Drug Screen. Data for the mlh1 rad18 strain (AID 175); conditions: S. cerevisiae mlh1 rad18 strain growth inhibition, hits give high values
Method in brief: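 Test agents were incubated with a yeast strain of defined genotype (DNA damage repair defect). Inhibition of growth was derived by comparison with vehicle-exposed cultures.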

[15] = NCI Yeast Anticancer Drug Screen. Data for the rad18 strain (AID 177); conditions: S. cerevisiae rad18 mutant growth inhibition, hits give high values
Method in brief: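 A genetically defined yeast mutant impaired in DNA damage repair was treated with test compounds, then its growth was measured against cultures receiving vehicle alone.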

[16] = NCI Yeast Anticancer Drug Screen. Data for the rad14 strain (AID 159);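 also: 0% = growth of vehicle-treated control cultures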; conditions: S. cerevisiae rad14 strain growth inhibition, hits give high values
Method in brief: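 Readout: yeast growth inhibition, referenced to vehicle-only cultures. Strain bears a defined alteration in DNA damage repair.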

[17] = at 5.0 µM (retest, dose inferred, filed as 0.5)
[18] = at 50.0 µM (retest, dose inferred, filed as 5.0)

Measured: growth inhibition

CCCCN(CCC#N)c1ccc(/C=C/c2ccnc3ccccc23)cc1
inactive: [1]; at 1.2 µM -6% | [1]; at 3.7 µM -9% | [1]; at 11.0 µM -9% | [1]; at 33.0 µM 63% | [2]; at 1.2 µM -6% | [2]; at 3.7 µM -10% | [2]; at 11.0 µM -13% | [2]; at 33.0 µM 66% | [3]; at 1.2 µM -3% | [3]; at 3.7 µM 7% | [3]; at 11.0 µM 30% | [3]; at 33.0 µM 38% | [3]; at 100.0 µM 26% | [4]; at 1.2 µM -6% | [4]; at 3.7 µM -9% | [4]; at 11.0 µM 0% | [4]; at 33.0 µM 62% | [5]; at 1.2 µM -4% | [5]; at 3.7 µM -7% | [5]; [17] 36% | [5]; at 11.0 µM -6% | [5]; at 33.0 µM 46% | [5]; [18] 30% | [5]; at 50.0 µM -15.1% | [6]; at 1.2 µM -9% | [6]; at 3.7 µM -10% | [6]; [17] 4% | [6]; at 11.0 µM -9% | [6]; at 33.0 µM 45% | [6]; at 50.0 µM -6.1% | [7]; [17] -11% | [7]; at 50.0 µM 14.9% | [8]; at 1.2 µM -8% | [8]; at 3.7 µM -14% | [8]; at 11.0 µM -22% | [8]; at 33.0 µM -23% | [8]; at 100.0 µM 22% | [9]; [17] 2% | [9]; [18] 12% | [9]; at 50.0 µM -9.8% | [10]; at 1.2 µM -7% | [10]; at 3.7 µM -14% | [10]; [17] -7% | [10]; at 11.0 µM -13% | [10]; at 33.0 µM -3% | [10]; at 50.0 µM -8.45% | [10]; at 100.0 µM 53% | [11]; at 1.2 µM -9% | [11]; at 3.7 µM -12% | [11]; at 11.0 µM -1% | [11]; at 33.0 µM 69% | [12]; at 1.2 µM -3% | [12]; at 3.7 µM -6% | [12]; at 11.0 µM 10% | [12]; at 33.0 µM 55% | [13]; at 1.2 µM -4% | [13]; at 3.7 µM -5% | [13]; at 11.0 µM 17% | [14]; [17] 16% | [14]; at 50.0 µM 11.7% | [15]; at 1.2 µM -3% | [15]; at 3.7 µM -3% | [15]; at 11.0 µM 1% | [15]; at 33.0 µM 32%
active: [1]; at 100.0 µM 79% | [2]; at 100.0 µM 85% | [4]; at 100.0 µM 76% | [5]; at 100.0 µM 72% | [6]; [18] 80% | [6]; at 100.0 µM 80% | [7]; [18] 77% | [10]; [18] 73% | [11]; at 100.0 µM 83% | [12]; at 100.0 µM 76% | [13]; at 33.0 µM 73% | [13]; at 100.0 µM 84% | [14]; [18] 74% | [15]; at 100.0 µM 77%

O=C1c2ccccc2C(=O)c2c(O)c(NCCNCCO)cc(O)c21
inactive: [1]; at 1.2 µM -31% | [1]; at 3.7 µM -13% | [1]; at 11.0 µM 6% | [2]; at 1.2 µM 1% | [2]; at 3.7 µM -1% | [2]; at 11.0 µM 9% | [3]; at 1.2 µM -4% | [3]; at 3.7 µM 8% | [3]; at 11.0 µM 2% | [3]; at 33.0 µM 16% | [4]; at 1.2 µM 0% | [4]; at 3.7 µM 4% | [4]; at 11.0 µM 36% | [6]; at 1.2 µM -3% | [6]; at 3.7 µM -12% | [6]; [17] 23% | [6]; at 11.0 µM 11% | [16]; at 1.2 µM -5% | [16]; at 3.7 µM -2% | [16]; at 11.0 µM 40% | [7]; [17] 35% | [9]; [17] 11% | [9]; [18] 57% | [9]; at 50.0 µM 65.5% | [10]; at 1.2 µM 13% | [10]; at 3.7 µM 21% | [10]; [17] 39% | [10]; at 11.0 µM 45% | [11]; at 1.2 µM -16% | [11]; at 3.7 µM -4% | [12]; at 1.2 µM -23% | [12]; at 3.7 µM -13% | [12]; at 11.0 µM 44% | [13]; at 1.2 µM -4% | [13]; at 3.7 µM 12% | [13]; at 11.0 µM 48% | [14]; [17] 58% | [15]; at 1.2 µM -13% | [15]; at 3.7 µM -3% | [15]; at 11.0 µM 20%
active: [1]; at 33.0 µM 88% | [1]; at 100.0 µM 92% | [2]; at 33.0 µM 71% | [2]; at 100.0 µM 83% | [3]; at 100.0 µM 92% | [4]; at 33.0 µM 91% | [4]; at 100.0 µM 96% | [6]; at 33.0 µM 84% | [6]; [18] 96% | [6]; at 50.0 µM 87.2% | [6]; at 100.0 µM 86% | [16]; at 33.0 µM 95% | [16]; at 100.0 µM 95% | [7]; [18] 97% | [7]; at 50.0 µM 85.2% | [10]; at 33.0 µM 90% | [10]; [18] 97% | [10]; at 50.0 µM 70.7% | [10]; at 100.0 µM 91% | [11]; at 11.0 µM 73% | [11]; at 33.0 µM 81% | [11]; at 100.0 µM 93% | [12]; at 33.0 µM 91% | [12]; at 100.0 µM 94% | [13]; at 33.0 µM 93% | [13]; at 100.0 µM 94% | [14]; [18] 95% | [14]; at 50.0 µM 90.3% | [15]; at 33.0 µM 89% | [15]; at 100.0 µM 94%

— PubChem BioAssay (NCI)
